EPAC1 antag: antagonists of human EPAC1; O95398; EPAC1 GEF assay, Rap1b-BODIPY-GDP exchange fluorescence; Potency, µM (top dose mostly 115 µM), without a hit: top-dose activity change, negative = inhibition, usual class: inhibitors; actives 0.14% (n = 360,000); AID 720709;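 also: potency is read from the fitted curve at half-maximal effect; plate controls were vehicle for no effect and positive control for full effect; nearly all actives have a fitted effect of over 50% in size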
EPAC1 agonist: activates human EPAC1 exchange factor. Potency, µM (top dose mostly 154 µM), for the others: top-dose activation, usual class: activators. actives 0.073% (n = 360,000). AID 720707. EPAC1 agonist qHTS, biochemical assay; response scale: 100% = response to 6.5 mM cAMP; also: potency is read from the fitted curve at half-maximal effect; nearly all actives have a fitted effect of over 60% in size
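Normalized to 6.5 mM cAMP, activity reflects EPAC1-catalysed release of BODIPY-GDP from Rap1B, followed kinetically over 30 min at 480 nm excitation, 540 nm emission. Reaction contained 100 nM EPAC1, 250 nM Rap1B-BODIPY-GDP, 50 uM GDP.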
USP1-UAF1 inh: inhibitors of human USP1/UAF1 deubiquitinase; recombinant USP1/UAF1, Ub-Rhodamine cleavage fluorescence; Potency, µM (top dose mostly 57.1 µM), without a hit: at the highest dose activity change, negative = inhibition, most hits filed as inhibitors; O94782; AID 743255; actives 0.23% (n = 390,000); also: potency is read from the fitted curve at half-maximal effect; % is scaled to controls: 0 for no effect and ±100 for the full control effect; nearly all actives have a fitted effect of over 60% in size
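Step one: compound is pinned into 1nM USP1/UAF1 in HEPES pH 7.8 buffer with TCEP. Step two: 15 min room-temperature incubation. Step three: Ub-Rho (150nM final) starts cleavage, tracked by fluorescence over six one-minute reads.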
EPAC2 agonist: activates human EPAC2 exchange factor. Q8WZA2. EPAC2 activation, biochemical qHTS; response scale: 100% = 6.5 mM cAMP response. Potency, µM (doses to about 154 µM), for inactives: top-dose activation, hits mostly activators. actives 0.079% (n = 360,000). AID 720711; also: potency is read from the fitted curve at half-maximal effect; nearly all actives have a fitted effect of over 50% in size
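Compounds were titrated in qHTS against a Rap1B-BODIPY-GDP (250 nM) complex with EPAC2 (100 nM) and GDP (50 uM). BODIPY-GDP release tracked at 480/540 nm over 30 min at room temperature, normalized to 6.5 mM cAMP.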
EPAC2 antagonist: antagonists of human EPAC2. AID 720708. Potency, µM (titrated, usually from 114 µM), without a hit: top-dose activity, negative = inhibition, actives largely listed as inhibitors. EPAC2 GEF exchange of Rap1B-BODIPY-GDP, fluorescence. actives 0.18% (n = 360,000); also: potency is read from the fitted curve at half-maximal effect; % is scaled to controls: 0 for no effect and ±100 for the full control effect; nearly all actives have a fitted effect of over 45% in size
FBPA coupling cs: inhibits coupling enzyme system, counter-screen for aldolase hits; AID 2472; activity change, negative = inhibition, % at 58.2 µM, hits read low; coupling enzyme system counterscreen, AmpLite Red fluorescence; actives 0.67% (n = 290,000); in the data active = activity change below about -30%; also: % is scaled to controls: 0 for no effect and ±100 for the full control effect
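Activity here indicates interference with the coupling reaction, not aldolase inhibition. Compounds at 57.5 uM final met coupling enzymes for 10 min at RT; substrate and AmpLite Red detection followed, with a 525/598 nm fluorescence read after 20 min.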
* hit, by the source's call; i = inactive; ? = inconclusive; . = no result shown. This is a sample that favours compounds with a hit; in the whole collection about 0.87% have one here. Unless noted, calls follow the shape of the dose curve; as a rule, active = well fitted curve in the direction sought with a large enough effect; inconclusive = small, poorly fitted or top-dose-only effect, or another doubt; inactive = no such curve, though single readings can be large; an effect the other way counts as inactive or inconclusive.

SMILES	EPAC1 antag	EPAC1 agonist	USP1-UAF1 inh	EPAC2 agonist	EPAC2 antagonist	FBPA coupling cs
COC(=O)CCC(=O)OC1(C)C(=O)C=C2C=C(C3CC3)N(c3ccc(OC)cc3)C=C2C1=O (stereo not given)	.	.	.	.	.	-41*
Cc1c(C2(c3c(C)n(C)n(-c4ccccc4)c3=O)C(=O)Nc3ccc(F)cc32)c(=O)n(-c2ccccc2)n1C	3%	7%	-13%	7%	-3%	0
Cc1ccc2nc(SCC(=O)c3c(N)n(C4CC4)c(=O)[nH]c3=O)[nH]c2c1	-9%	-9%	-25%	27%	71µM*	.
CCCC[C@@H]1C[C@H]1C(NC(=O)c1ccccc1)c1ccc(Cl)cc1 (stereo not given in full)	.	.	.	.	.	-2
CN(C)c1oc(-c2ccccc2[N+](=O)[O-])nc1C#N	-14%	-2%	-18%	8%	10%	-30*
Oc1ccc2c(c1)C1CCCC1(N1CCOCC1)O2 (stereo not given)	-5%	4%	-25%	5%	10%	-37*
COc1cc(/C=N/n2c(-c3cc(C)[nH]n3)n[nH]c2=S)cc(OC)c1O	10%	12%	-6%	13%	2%	0
COc1ccc(C(=O)/C=C/c2ccc(OC)c(COc3ccc(F)cc3)c2)cc1	-12%	14%	?	11%	-2%	0
Cc1cc(C)n(CC(=O)NCc2ccccc2)c(=O)c1C#N	-5%	-5%	0%	6%	5%	0
Nc1ccc2c(c1)C(=O)c1ccccc1-2	-26%	16%	-7%	10%	-18%	.
O=C(O)c1ccccc1-c1ccc(/C=C/c2cc(C(F)(F)F)[nH]c(=O)n2)o1	i	56µM*	28µM*	100µM*	444%	2
CN1C(=O)/C(=C/c2ccccc2OCc2cccc(F)c2)N(C)C1=S	6%	5%	-17%	4%	8%	-37*
Cc1cccc(NC(=O)C2CCCN(c3nc4ccccc4s3)C2)c1C (stereo not given)	.	.	-23%	.	.	.
COc1ccc(N2C(=O)[C@@H]3[C@H](C2=O)[C@H]2c4ccccc4C=CN2[C@@H]3C(=O)Nc2ccccc2)cc1	-7%	0%	?	-10%	13%	-27
CCN(CC)c1ccc(NC(=O)CSc2nc(C3CC3)nc3ccccc23)cc1C	-9%	-14%	-23%	-12%	13%	0
C#CCOCCOCCOCCNc1nc(N2CCN(C(=O)CCCCCCCCCCNC(=O)Cn3cc(CCCCCN)nn3)CC2)nc(N2CCN(C(=O)CCCCCCCCCCNC(=O)Cn3cc(C[C@@H](C)O)nn3)CC2)n1	35µM*	23%	?	?	?	.
CCCNC1=C(N(C(C)=O)c2cccc(F)c2)C(=O)c2ccccc2C1=O	-10%	-8%	?	3%	7%	-49*
CC(C)(C)C1=CC(=O)C(N2CCOCC2)=CC1=O	-9%	-1%	?	8%	1%	-58*
CCOC(=O)c1sc2nc3c(SCC(=O)O)cc(C(=O)c4ccccc4O)cn3c(=O)c2c1C	-1%	5%	7%	3%	11%	3
O=S(=O)(Nc1ccc(Cl)cc1NS(=O)(=O)c1ccccc1)c1ccccc1	?	-6%	-1%	7%	?	.
CCCOc1ccc(/C(O)=C2/C(=O)C(=O)N(CCCN3CCOCC3)C2c2ccncc2)cc1 (stereo not given)	.	.	.	.	.	-62*
CCOC(=O)C1=C(C)N=c2sc(=Cc3ccc(OCC(=O)O)cc3)c(=O)n2C1c1ccc(Cl)cc1 (stereo not given)	?	-42%	.	-14%	60%	.
CC(C)OCCCn1c(=S)[nH]c2ccc(N3CCOCC3)cc2c1=O	1%	-5%	-14%	-11%	6%	-44*
CCCCCC(=O)Cc1cc(O)cc2c1C(=O)Oc1cc(O)c(C(=O)O)c(CCCCC)c1O2	40µM*	-10%	?	-9%	16µM*	13
CCN(c1ccccc1)c1nnc(NC(=O)Nc2ccc(Br)c(C)c2)s1	.	.	-10%	.	.	.
SMILES	EPAC1 antag	EPAC1 agonist	USP1-UAF1 inh	EPAC2 agonist	EPAC2 antagonist	FBPA coupling cs
OC[C@@H](O)C(O)[C@H](O)[C@@H](O)CO (stereo not given in full)	.	.	.	.	.	0
Cc1csc(NC(=O)c2c(O)c3cccc4c3n(c2=O)CCC4)n1	.	.	.	.	.	1
CCOc1ccc(-n2c(C)cc(C(=O)CCl)c2C)cc1	-22%	1%	-24%	9%	8.9µM*	3
O=C(COc1ccccc1)N(Cc1ccco1)c1ccc(O)cc1	1%	1%	-10%	-3%	-1%	9
O=[N+]([O-])c1ccc(N/N=C/c2ccc(O)c(O)c2O)c(S(=O)(=O)N2CCOCC2)c1	?	13%	?	-1%	-16%	-59*
COc1ccccc1N1C(=O)c2ccccc2NC1c1ccncc1 (stereo not given)	-13%	3%	-17%	0%	0%	2
CCC(=O)N1CCc2cc(OC)c(OC)cc2C1COc1ccccc1OC (stereo not given)	16%	10%	2%	-1%	45µM*	1
CCOC(=O)c1c(NC(=O)/C=C/C(=O)O)sc(C)c1-c1ccc(C(C)(C)C)cc1	56µM*	-12%	32µM*	-18%	?	14
Cc1c2ccccc2nc2c(F)c(NCCO)c(F)c(F)c12	28µM*	8%	?	-6%	-4%	-30
CCCC(=O)NC1=C(Cl)C(=O)c2ccccc2C1=O	-11%	15%	18µM*	-1%	0%	.
CCc1nn(CC(=O)NCCc2ccc(OC)cc2OC)c(=O)c2cc3c(OC)cccc3n12	.	.	-22%	.	.	.
CCCOc1ccc(C(=O)Nc2nonc2-c2ccc(OCC)cc2)cc1	.	.	-21%	.	.	.
O=C(Oc1ccc[nH]c1=O)c1ccc(F)cc1	17%	-9%	-22%	5%	15%	.
CC1CCN(C(=O)CSc2nnc(CN3CCOCC3)n2-c2ccccc2)CC1	32µM*	9%	-1%	-6%	2%	2
CCS(=O)(=O)c1ccc2oc(=O)c(/C=C(\O)c3ccc(Cl)cc3)nc2c1	-10%	-4%	0%	9%	2%	11
COc1ccccc1OCCOc1ccc(/C=C2\C(=N)N3N=C(S(C)(=O)=O)SC3=NC2=O)cc1	?	4%	-25%	-5%	-21%	12
CN(C)c1ccc(N=Cc2ccco2)cc1	2%	12%	?	10%	-2%	-42*
CCN1CCN(Cc2c(O)ccc3c2O/C(=C\C=C\c2ccccc2OC)C3=O)CC1	46%	56µM*	28µM*	?	89%	4
COC(=O)C1=C(C)NC(C)=C([N+](=O)[O-])C1c1ccccc1C(F)(F)F (stereo not given)	-13%	-8%	9%	3%	50µM*	-6
FC(F)(F)c1cccc(-c2nc3nc(Cl)c(Cl)nc3[nH]2)c1	-8%	-16%	2%	5%	2%	-36*
